The inhibition is the change of the read-out against control, counted positive when it falls.

In all, about 230,000 compounds went through this assay and about 1,500 (0.65%) were called active.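 Rule for the calls: active = pattern-corrected inhibition of lipid staining of at least 50% with the nuclear-stain viability signal not falling by more than 50%; inactive = the rest, inconclusive results apart.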 For the sample, actives were picked, then their nearest neighbours and some compounds at random.

This assay can be described thus: inhibitors of triacylglycerol accumulation, primary screen, cell-based, uHTS, fluorescence, H9c2 (AID 651582).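 For inhibition: 0% = DMSO wells and 100% = triacsin C control wells.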 To be noted: H9c2 cells, Nile Red lipid (TAG) fluorescence, at 12.5 µM, cells loaded with 200 µM oleic acid; DAPI nuclei signal change (viability), lower = more cytotoxic: measured here: DAPI nuclei count viability; inhibition: stronger effect = higher value.
For the compound `COC(=O)c1ccc(SCc2ccccc2)nc1`, the DAPI nuclei signal change (viability), lower = more cytotoxic is 0.616% and the inhibition was -5.84% (inactive).
As for `Cc1cs/c(=N\N=C\c2ccc(O)cc2)n1Cc1ccco1`, the DAPI nuclei signal change (viability), lower = more cytotoxic is -3.51% and the inhibition is -2.08% (inactive).
As for `CNC(=O)NC(=O)C(C)N1CCN(C/C=C/c2ccccc2)CC1` (stereo not given), the DAPI nuclei signal change (viability), lower = more cytotoxic is 3.57% and the inhibition is 4.65% (inactive).
For `COc1cc(/C=C2\Oc3ccc(C#Cc4ccc(O)cc4)cc3C2=O)cc(OC)c1`, in that order: -0.886% and 120% (active).
On to `CC1C(=O)N(Cc2cn(CC3CCCCC3)nn2)CCS(=O)(=O)N1Cc1ccc(-c2cccc(N(C)C)c2)cc1` (stereo not given), for which the DAPI nuclei signal change (viability), lower = more cytotoxic was -0.553% and the inhibition was -17.1% (inactive).
Consider `CCN(CC)c1ncnc2c1ncn2[C@H]1CN(Cc2cccs2)C[C@@H](CO)O1`, for which the DAPI nuclei signal change (viability), lower = more cytotoxic is -0.273% and the inhibition is -11.2% (inactive).
For `CC(C)CC1C(=O)N(Cc2cn(CC3CCCCC3)nn2)CCS(=O)(=O)N1Cc1ccc(-c2ccc(Cl)cc2)cc1` (stereo not given), in that order: -4.47% and 46.5% (inactive).
As for `CN(C(=O)c1cccc(NC(=O)Cc2ccc(NC(=O)C3CCN(C(=O)C4CCCCC4)CC3)cc2)c1)C1CCC1`, the DAPI nuclei signal change (viability), lower = more cytotoxic is -0.027% and the inhibition is -1.1% (inactive).
Turning to `NC(=O)c1ncn([C@@H]2O[C@H](CN=C3NS(=O)(=O)c4ccccc43)[C@@H](O)[C@H]2O)n1`, the DAPI nuclei signal change (viability), lower = more cytotoxic stood at -1.84% and the inhibition was 13.5% (inactive).
Take `O=C(COc1ccc(Br)cc1)OCC(=O)c1ccc[nH]1`: the DAPI nuclei signal change (viability), lower = more cytotoxic is 0.498% and the inhibition is -0.551% (inactive).
Take `Cn1cncc1C#Cc1c(-c2ccsc2)sc2ccccc12`: the DAPI nuclei signal change (viability), lower = more cytotoxic is 7.19% and the inhibition is -0.161% (inactive).
Consider `CCc1ccc(OCC(O)CN2CCN(CCO)CC2)cc1` (stereo not given), for which the DAPI nuclei signal change (viability), lower = more cytotoxic is 4.43% and the inhibition was -3.68% (inactive).
Regarding `C=CCC[C@H](Cc1ccc(F)cc1)C(=O)OC[C@H](C)NC(=O)[C@H](CC=C)CC(=O)N(CCO)Cc1ccccc1`, the DAPI nuclei signal change (viability), lower = more cytotoxic is -5.64% and the inhibition is 27.4% (inactive).
For `CCCCc1ccc(NS(=O)(=O)c2cccc(C(=O)N3CCCN(C)CC3)c2)cc1`, in that order: 4.43% and -11.5% (inactive).
In the case of `COc1ccc(N2CCN(Cc3cc(=O)oc4ccc5ccccc5c34)CC2)cc1`, the DAPI nuclei signal change (viability), lower = more cytotoxic was determined as 4.7% and the inhibition is 7.86% (inactive).
Consider `O=C(CCl)N(Cc1cccc([N+](=O)[O-])c1)c1cccc(Cl)c1`, for which the DAPI nuclei signal change (viability), lower = more cytotoxic worked out at 0.0094% and the inhibition was 53.5% (active).
For the compound `COc1ccc(NC(=O)CNc2cc(S(=O)(=O)N3CCOCC3)ccc2N2CCOCC2)c(OC)c1`, the DAPI nuclei signal change (viability), lower = more cytotoxic came to 15.7% and the inhibition is -15.8% (inactive).
On to `Cc1ccccc1-c1cc(C(=O)NCc2cccs2)n(CC2CC(c3cccnc3)=NO2)n1` (stereo not given), for which the DAPI nuclei signal change (viability), lower = more cytotoxic was -34.7% and the inhibition is -1.76% (inactive).
With `Cc1cc(NC(=O)CSc2ncc(C(F)(F)F)cc2Cl)no1`, the DAPI nuclei signal change (viability), lower = more cytotoxic was -5.5% and the inhibition was 0.466% (inactive).
Consider `Cc1ccccc1OCC(=O)Nc1ccc2c(c1)ncn2C`, for which the DAPI nuclei signal change (viability), lower = more cytotoxic was found to be 5.22% and the inhibition is 2.71% (inactive).
Consider `COC(=O)c1ccc(-c2c(-c3ccccc3)ncc3cc(OC)c(OC)cc23)cc1`, for which the DAPI nuclei signal change (viability), lower = more cytotoxic is -46.2% and the inhibition is 70.6% (active).
For `COc1ccc(OC)c(/C=C/C(=O)c2ccc3c(c2)OCO3)c1`, the DAPI nuclei signal change (viability), lower = more cytotoxic came to 4.46% and the inhibition was 9.85% (inactive).
Consider `CCCOC(=O)c1[nH]c2c(c1C)C(=O)CC(c1cc(OC)c(OC)c(OC)c1)C2` (stereo not given), for which the DAPI nuclei signal change (viability), lower = more cytotoxic was determined as -10.1% and the inhibition is -26.3% (inactive).
In the case of `CCOCCC(=O)Nc1ccc2c(c1)c(=O)n(C)n2-c1ccc2ccccc2c1`, the DAPI nuclei signal change (viability), lower = more cytotoxic is -27.1% and the inhibition was 52.9% (active).
For the compound `CCOC(=O)N1CCN(C(=O)c2ccccc2N(Cc2ccccc2)S(=O)(=O)c2ccc(OC)cc2)CC1`, the DAPI nuclei signal change (viability), lower = more cytotoxic is -41% and the inhibition was 53.3% (active).
With `COC(=O)c1ccc(NCc2cc(O)ccc2O)cc1`, the DAPI nuclei signal change (viability), lower = more cytotoxic was -40.6% and the inhibition was 54.7% (active).
As to `CN(CC1CCCO1)S(=O)(=O)c1ccc(C(=O)Nc2ccc([N+](=O)[O-])cc2)cc1` (stereo not given), the DAPI nuclei signal change (viability), lower = more cytotoxic is 3.29% and the inhibition was -15.4% (inactive).
Take `COc1ccc(CN2CCN(C(=O)c3cc(C4CC4)nn3-c3ccccc3)CC2)cc1F`: the DAPI nuclei signal change (viability), lower = more cytotoxic was found to be -2% and the inhibition was 7.6% (inactive).
As for `O=C(Cc1cccc2ccccc12)Nc1ccc2oc(-c3ccccc3)nc2c1`, the DAPI nuclei signal change (viability), lower = more cytotoxic was -5.68% and the inhibition is 55.2% (active).
`O=C(COC(=O)c1ccc(F)cc1)NCC1COc2ccccc2O1` (stereo not given): the DAPI nuclei signal change (viability), lower = more cytotoxic came out at -0.149% and the inhibition is 4.29% (inactive).
On to `O=C(Nc1cc(Cl)ccc1N1CCOCC1)c1ccc(N2CCCC2=O)cc1`, for which the DAPI nuclei signal change (viability), lower = more cytotoxic was -2.51% and the inhibition is 10.9% (inactive).
For `CCN1CCN(C(=O)c2ccccc2N(C)S(=O)(=O)c2ccc(C)cc2)CC1`, the DAPI nuclei signal change (viability), lower = more cytotoxic is -0.758% and the inhibition is 7.33% (inactive).
`COc1ccccc1Nc1nc(N)nc(CN(C)C2CCCCC2)n1`: the DAPI nuclei signal change (viability), lower = more cytotoxic was -2.24% and the inhibition is -18.7% (inactive).
The like results for `CCc1nc2c(OCC(=O)C(C)(C)C)cccn2c1N(C)C(=O)c1ccccc1F` were, in that order, -14.1% and 14.9% (inactive).
Turning to `CCCCNc1c(-c2ccc(OC)c(Sc3ccc(OC)cc3)c2)nc2ccc(Cl)cn12`, the DAPI nuclei signal change (viability), lower = more cytotoxic worked out at 65.8% and the inhibition is 11.1% (inactive).
Turning to `CC[C@]12c3[nH]c4ccc(OC)cc4c3CCN1C(=O)C(CC(=O)NCc1ccco1)C[C@@H]2C(=O)N1CCN(C(=O)C2CC2)CC1` (stereo not given in full), the DAPI nuclei signal change (viability), lower = more cytotoxic worked out at -9.73% and the inhibition is 7.93% (inactive).
On to `CCCCN1C(=O)/C(=C/C=C2/C=Cc3ccccc3N2CC)SC1=S`, for which the DAPI nuclei signal change (viability), lower = more cytotoxic is 10.9% and the inhibition was 87.8% (active).
For `O=C(Cn1cnc2c(OCc3ccccc3)ncnc21)NCCCn1ccnc1`, the DAPI nuclei signal change (viability), lower = more cytotoxic was 9.45% and the inhibition is -7.19% (inactive).
Regarding `CC(=O)Nc1ccc2nc(NC(=O)CS(=O)(=O)c3ccc(F)cc3)sc2c1`, the DAPI nuclei signal change (viability), lower = more cytotoxic amounted to -3.72% and the inhibition is -0.551% (inactive).
For the compound `COc1ccc(C(=O)NCc2ccccc2C)cc1S(=O)(=O)NC1CCCC1`, the DAPI nuclei signal change (viability), lower = more cytotoxic is 1.26% and the inhibition was -5.94% (inactive).
With `CC(C)OC(=O)c1ccc(NCc2cc(O)ccc2O)cc1Cl`, the DAPI nuclei signal change (viability), lower = more cytotoxic was -60.3% and the inhibition was 108% (inactive).
With `CN(Cc1ccc(CNC[C@H]2O[C@@H](n3cnc4c(N)ncnc43)[C@H](O)[C@@H]2O)o1)S(C)(=O)=O`, the DAPI nuclei signal change (viability), lower = more cytotoxic is 2.25% and the inhibition was 3.67% (inactive).
On to `COc1ccc(-c2cc(NC=O)c3ncc(-c4ccccc4)n3c2)cc1OC`, for which the DAPI nuclei signal change (viability), lower = more cytotoxic was -14.8% and the inhibition was 19.6% (inactive).
For the compound `CCCOC(=O)c1[nH]c2c(c1C)C(=O)CC(c1cccs1)C2` (stereo not given), the DAPI nuclei signal change (viability), lower = more cytotoxic is -13.9% and the inhibition was 64.7% (active).
Regarding `O=C(CCc1ccc(S(=O)(=O)N2CCOCC2)cc1)OCC(=O)c1ccc(Br)cc1`, the DAPI nuclei signal change (viability), lower = more cytotoxic amounted to 5.4% and the inhibition is -35.9% (inactive).
The like results for `Cc1ccc2nc(C)cc(N/N=C/c3ccc(F)cc3)c2c1` were, in that order, 4.22% and 4.13% (inactive).
Take `O=C(Nc1ccc(C(=O)N2CCCCC2)cc1)c1cccc([N+](=O)[O-])c1`: the DAPI nuclei signal change (viability), lower = more cytotoxic was 5.03% and the inhibition is 3.82% (inactive).
With `CC(=O)Oc1ccc(Cn2c(C)c(C(=O)NCc3ccc(C#N)cc3)sc2=O)cc1`, the DAPI nuclei signal change (viability), lower = more cytotoxic was -0.306% and the inhibition was -4.77% (inactive).
The like results for `C(=N/Nc1cc(N2CCOCC2)nc(N2CCOCC2)n1)/c1ccccc1` were, in that order, -80.2% and 126% (inactive).
As to `COc1ccc(Oc2c(Cl)cnn(-c3ccccc3)c2=O)cc1`, the DAPI nuclei signal change (viability), lower = more cytotoxic worked out at 2.85% and the inhibition is -4.37% (inactive).

The record behind these values is PubChem BioAssay AID651582 (Sanford-Burnham Center for Chemical Genomics, 2012).
